# Results from the supplement of paper PMC8975748.
# Counter-ions that a name gives are not always drawn. ± gives the standard deviation of the averaged measurements.
# Columns and labels:
# [1] = system: Saccharomyces cerevisiae BY4741 SeMeCo community; test: mean cell size (pixel area) (pixels); higher = larger cells; details: 10 µM; 24 h; SM minimal medium
# Method in brief: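 The test system was a fluorescent Saccharomyces cerevisiae BY4741 community with four plasmids, each restoring one auxotrophy and carrying a fluorescent marker. Cells were grown for 24 h in SM medium with drug at a final 10 µM in 384-well plates, then fixed with paraformaldehyde and imaged by automated confocal microscopy for Harmony analysis of mean cell pixel area per well. Values represent the average of 3 replicates. Same SeMeCo high-content imaging drug screen: Selleck FDA-approved drugs at 10 µM, 24 h in SM medium, 384-well plates, 3 replicates.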
# [2] = system: Saccharomyces cerevisiae BY4741 SeMeCo community; test: z-score of prototroph abundance vs DMSO median; higher = larger share of this subpopulation than in DMSO controls; details: 10 µM; 24 h; SM minimal medium; subpopulation (auxotrophy): Prototroph
# Method in brief: (§1)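 Scoring was based on each subpopulation's abundance, expressed as a z-score against the vehicle-well median. A Saccharomyces cerevisiae BY4741 community with four plasmids, each restoring one auxotrophy and encoding a distinct fluorescent protein, was pre-grown overnight to OD600 1.0, diluted to 0.3, and added at 70 µl to 384-well plates acoustically predosed with library drugs (10 µM final). It then grew 24 h in minimal SM medium before paraformaldehyde fixation and automated confocal microscopy, with single-auxotroph fluorescent strains setting thresholds and autofluorescence correction.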
# [3] = system: Saccharomyces cerevisiae BY4741 SeMeCo community; test: z-score of subpopulation abundance vs DMSO median, subpopulation auxotrophic for M; higher = larger share of this subpopulation than in DMSO controls; details: 10 µM; 24 h; SM minimal medium; subpopulation (auxotrophy): M
# Method in brief: as §1
# [4] = system: Saccharomyces cerevisiae BY4741 SeMeCo community; test: z-score of subpopulation abundance vs DMSO median, subpopulation auxotrophic for L; higher = larger share of this subpopulation than in DMSO controls; details: 10 µM; 24 h; SM minimal medium; subpopulation (auxotrophy): L
# Method in brief: as §1
# [5] = system: Saccharomyces cerevisiae BY4741 SeMeCo community; test: z-score of subpopulation abundance vs DMSO median, subpopulation auxotrophic for U; higher = larger share of this subpopulation than in DMSO controls; details: 10 µM; 24 h; SM minimal medium; subpopulation (auxotrophy): U
# Method in brief: as §1
# [6] = system: Saccharomyces cerevisiae BY4741 SeMeCo community; test: z-score of subpopulation abundance vs DMSO median, subpopulation auxotrophic for H; higher = larger share of this subpopulation than in DMSO controls; details: 10 µM; 24 h; SM minimal medium; subpopulation (auxotrophy): H
# Method in brief: as §1
# [7] = system: Saccharomyces cerevisiae BY4741 SeMeCo community; test: z-score of subpopulation abundance vs DMSO median, subpopulation auxotrophic for LU; higher = larger share of this subpopulation than in DMSO controls; details: 10 µM; 24 h; SM minimal medium; subpopulation (auxotrophy): LU
# Method in brief: as §1
# [8] = system: Saccharomyces cerevisiae BY4741 SeMeCo community; test: z-score of subpopulation abundance vs DMSO median, subpopulation auxotrophic for LM; higher = larger share of this subpopulation than in DMSO controls; details: 10 µM; 24 h; SM minimal medium; subpopulation (auxotrophy): LM
# Method in brief: as §1
# [9] = system: Saccharomyces cerevisiae BY4741 SeMeCo community; test: z-score of subpopulation abundance vs DMSO median, subpopulation auxotrophic for HU; higher = larger share of this subpopulation than in DMSO controls; details: 10 µM; 24 h; SM minimal medium; subpopulation (auxotrophy): HU
# Method in brief: as §1
# [10] = system: Saccharomyces cerevisiae BY4741 SeMeCo community; test: z-score of subpopulation abundance vs DMSO median, subpopulation auxotrophic for UM; higher = larger share of this subpopulation than in DMSO controls; details: 10 µM; 24 h; SM minimal medium; subpopulation (auxotrophy): UM
# Method in brief: as §1
# [11] = system: Saccharomyces cerevisiae BY4741 SeMeCo community; test: z-score of subpopulation abundance vs DMSO median, subpopulation auxotrophic for HL; higher = larger share of this subpopulation than in DMSO controls; details: 10 µM; 24 h; SM minimal medium; subpopulation (auxotrophy): HL
# Method in brief: as §1
# [12] = system: Saccharomyces cerevisiae BY4741 SeMeCo community; test: z-score of subpopulation abundance vs DMSO median, subpopulation auxotrophic for HLU; higher = larger share of this subpopulation than in DMSO controls; details: 10 µM; 24 h; SM minimal medium; subpopulation (auxotrophy): HLU
# Method in brief: as §1
# [13] = system: Saccharomyces cerevisiae BY4741 SeMeCo community; test: z-score of subpopulation abundance vs DMSO median, subpopulation auxotrophic for HLM; higher = larger share of this subpopulation than in DMSO controls; details: 10 µM; 24 h; SM minimal medium; subpopulation (auxotrophy): HLM
# Method in brief: as §1
# [14] = system: Saccharomyces cerevisiae BY4741 SeMeCo community; test: z-score of subpopulation abundance vs DMSO median, subpopulation auxotrophic for HUM; higher = larger share of this subpopulation than in DMSO controls; details: 10 µM; 24 h; SM minimal medium; subpopulation (auxotrophy): HUM
# Method in brief: as §1
# [15] = system: Saccharomyces cerevisiae BY4741 SeMeCo community; test: z-score of subpopulation abundance vs DMSO median, subpopulation auxotrophic for LUM; higher = larger share of this subpopulation than in DMSO controls; details: 10 µM; 24 h; SM minimal medium; subpopulation (auxotrophy): LUM
# Method in brief: as §1
# [16] = system: Saccharomyces cerevisiae BY4741 SeMeCo community; test: z-score of subpopulation abundance vs DMSO median, subpopulation auxotrophic for HLUM; higher = larger share of this subpopulation than in DMSO controls; details: 10 µM; 24 h; SM minimal medium; subpopulation (auxotrophy): HLUM
# Method in brief: as §1
# [17] = system: Saccharomyces cerevisiae BY4741 SeMeCo community; test: z-score of subpopulation abundance vs DMSO median, subpopulation auxotrophic for HM; higher = larger share of this subpopulation than in DMSO controls; details: 10 µM; 24 h; SM minimal medium; subpopulation (auxotrophy): HM
# Method in brief: as §1
Compound,mean cell size [1],z-score of prototroph abundance [2],z-score of subpopulation abundance [3],z-score of subpopulation abundance [4],z-score of subpopulation abundance [5],z-score of subpopulation abundance [6],z-score of subpopulation abundance [7],z-score of subpopulation abundance [8],z-score of subpopulation abundance [9],z-score of subpopulation abundance [10],z-score of subpopulation abundance [11],z-score of subpopulation abundance [12],z-score of subpopulation abundance [13],z-score of subpopulation abundance [14],z-score of subpopulation abundance [15],z-score of subpopulation abundance [16],z-score of subpopulation abundance [17]
C[n+]1ccccc1/C=N/O [Pralidoxime chloride],11.9 ± 0.062,-0.28,1.37,-0.96,1.25,-1.61,0.11,0.17,0.45,1.18,-0.65,-0.43,-0.4,0.39,0.34,-0.34,
CN(C)C(=O)COC(=O)Cc1ccc(OC(=O)c2ccc(NC(=N)N)cc2)cc1 [Camostat Mesilate],12.5 ± 0.12,0.66,-0.25,0.34,-0.37,,-0.08,-0.5,-0.36,-0.43,,-0.87,-0.36,-0.25,,,-0.32
COc1ccc2cc([C@H](C)C(=O)O)ccc2c1 [Naproxen Sodium],12.84 ± 0.07,1.33,0.17,0.02,-1.01,-0.42,-0.46,-0.16,-1.5,-2.49,0.47,0,0.18,-2.32,,-0.52,
CO/N=C(\C(=O)N[C@@H]1C(=O)N2C(C(=O)O)=C(Cn3ccc(=N)n3CCO)CS[C@H]12)c1csc(N)n1 [Cefoselis Sulfate],12.3 ± 0.24,0.34,1.45,-1.67,0.03,-1.31,-0.98,-0.08,-0.72,,,-0.33,-1.24,0.02,-0.44,-0.64,
CC[N+](C)(C)c1cccc(O)c1 [Edrophonium chloride],12.28 ± 0.12,-0.67,0.34,-0.53,1.2,,1.17,-0.05,-0.07,0.7,-0.46,-0.56,-0.47,0.76,0.48,,-0.15
CNC1CCCN(c2c(F)cc3c(=O)c(C(=O)O)cn(C4CC4)c3c2OC)C1 (stereo not given) [Balofloxacin],12.32 ± 0.029,-0.14,0.44,-0.33,0.18,-0.4,-0.04,-0.13,0.32,0.59,,-0.57,-0.9,0.67,,-0.35,
C#C[C@]1(O)CC[C@H]2[C@@H]3CCc4cc(OC5CCCC5)ccc4[C@H]3CC[C@@]21C [Quinestrol],12.4 ± 0.25,,0.32,1.42,-0.2,0.33,1.93,-0.07,0.41,,0.28,0.72,0.37,0.52,0.36,,
C/C(=C\C(=O)OCCCCCCCCC(=O)O)C[C@@H]1OC[C@H](C[C@@H]2O[C@H]2[C@@H](C)[C@H](C)O)[C@@H](O)[C@H]1O [Mupirocin calcium],12.2 ± 0.29,-0.73,-0.19,-0.72,1.26,0.77,0.56,,1.13,1.73,-0.37,0.12,-0.09,1.29,0.39,-0.25,0.83
CCn1cc(C(=O)O)c(=O)c2cnc(N3CCNCC3)nc21 [Pipemidic acid],12 ± 0.14,-0.62,0.72,-0.32,0.77,-1.07,0.45,0.15,,0.86,0.01,-0.49,-0.37,0.55,,0.28,
CC(=O)O[C@H]1C[C@@H]2CC[C@@H]3[C@H](CC[C@@]4(C)[C@H]3C[C@H]([N+]3(C)CCCCC3)[C@@H]4OC(C)=O)[C@@]2(C)C[C@@H]1N1CCCCC1 [Vecuronium Bromide],12.4 ± 0.31,0.67,-0.47,0.57,-0.48,-0.09,0,,-0.65,,,-0.64,-0.5,0.09,-0.05,0.24,-0.57
COc1c(N2C[C@@H]3CCCN[C@@H]3C2)c(F)cc2c(=O)c(C(=O)O)cn(C3CC3)c12 [Moxifloxacin HCl],12.3 ± 0.15,-0.74,0.89,2.07,-0.98,0.53,-0.22,,-0.55,-0.68,1.26,-0.07,0.72,0.22,,1.08,0.67
CC(=O)[O-].[K+] [Potassium acetate],12.5 ± 0.15,0.52,-0.39,-0.45,-0.46,,-0.01,,0.19,-0.51,0.08,-0.71,-0.9,-0.43,-0.06,-0.44,-0.29
COCCCC/C(=N\OCCN)c1ccc(C(F)(F)F)cc1 [Fluvoxamine maleate],12.3 ± 0.13,0.26,0.23,0.54,-0.51,,-0.03,,-0.5,-0.21,,-0.3,-0.76,0.06,0.15,-0.43,-0.09
CN1CCN(c2c(F)cc3c(=O)c(C(=O)O)cn4c3c2OCN4C)CC1 [Marbofloxacin],12.1 ± 0.38,0.49,0.52,-1.17,0.59,-1.41,0.12,,-0.06,-0.02,-0.85,-0.27,-0.54,0.33,-0.82,-0.72,-0.43
CC(C)N1CCN(c2ccc(OCC3COC(Cn4cncn4)(c4ccc(Cl)cc4Cl)O3)cc2)CC1 (stereo not given) [Terconazole],12.1 ± 0.043,1.34,-1.43,0.04,-0.27,-0.38,-0.65,,-0.58,-0.8,-0.76,-0.59,-0.59,-0.65,-0.86,-0.55,-1.2
